The results in this text go back to PubChem BioAssay (NCATS).

Results filed as inconclusive are left out. Calls of active or inactive are those of the source. Unless noted, calls come from the whole dose curve.

A short description of experiment [1]: Inducers of the Endoplasmic Reticulum Stress Response (ERSR) in human glioma: Validation (AID 504836; active = well fitted curve in the direction sought with a large enough effect; an effect the other way counts as inactive or inconclusive; note: 0% is about no effect). In outline: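 Stably transfected U87-MG human glioma cells carrying a GRP78-based luminescent sensor were seeded at 1000 cells/well, pin-dosed with compounds and incubated 16 h. Luciferase reagent was then added, and end-point luminescence was read after 10 min at room temperature.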

The nature of experiment [2]: qHTS for Inhibitors of the Functional Ribonucleoprotein Complex (vRNP) of Lassa (LASV) Arenavirus: LASV Primary Screen - GLuc reporter signal (AID 1347082; calls by dose curve; tested in HEK293 reporter line; note: nearly all actives have a fitted effect of over 60% in size; note: potency is the fitted concentration of half-maximal effect; for activity change, negative = inhibition: % is set by controls: 0 for no effect and ±100 for the full control effect). Background: In qHTS, concentration-response curves come from the screen itself.
The nature of experiment [3]: qHTS for Inhibitors of the Functional Ribonucleoprotein Complex (vRNP) of Lassa (LASV) Arenavirus: Viability assay - alamar blue signal for LASV Primary Screen (AID 1347083; calls by dose curve; tested in HEK293 reporter line; note: nearly all actives have a fitted effect of over 80% in size; note: potency is the fitted concentration of half-maximal effect).
In experiment [4] the target is Nucleoprotein (Lymphocytic choriomeningitis virus (strain Armstrong)) (UniProt P09992). As to the kind of experiment: qHTS for Inhibitors of the Functional Ribonucleoprotein Complex (vRNP) of Lymphocytic Choriomeningitis Arenaviruses (LCMV): LCMV Primary Screen - GLuc reporter signal (AID 1347086). For activity change, negative = inhibition: % is set by controls: 0 for no effect and ±100 for the full control effect. Note: nearly all actives have a fitted effect of over 70% in size. Note: potency is the fitted concentration of half-maximal effect.
Chain of Nucleoprotein (Lymphocytic choriomeningitis virus (strain Armstrong)) (P09992 whole entry, looked up): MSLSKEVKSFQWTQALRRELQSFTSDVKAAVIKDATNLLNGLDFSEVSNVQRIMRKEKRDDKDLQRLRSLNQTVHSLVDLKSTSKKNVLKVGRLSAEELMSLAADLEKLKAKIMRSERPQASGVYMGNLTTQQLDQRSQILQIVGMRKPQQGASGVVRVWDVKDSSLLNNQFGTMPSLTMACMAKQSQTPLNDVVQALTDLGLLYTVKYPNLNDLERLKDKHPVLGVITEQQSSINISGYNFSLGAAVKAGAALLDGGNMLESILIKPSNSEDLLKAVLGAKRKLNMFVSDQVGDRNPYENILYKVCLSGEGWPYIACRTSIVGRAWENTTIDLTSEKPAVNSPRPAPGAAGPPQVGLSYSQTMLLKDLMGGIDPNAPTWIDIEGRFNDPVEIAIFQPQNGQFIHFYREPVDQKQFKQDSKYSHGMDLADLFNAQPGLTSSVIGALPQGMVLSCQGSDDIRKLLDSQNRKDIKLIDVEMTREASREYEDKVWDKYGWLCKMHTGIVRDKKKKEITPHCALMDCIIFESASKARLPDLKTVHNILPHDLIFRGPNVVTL
Experiment [5] in a line: Cytotoxicity counterscreen for inhibitors of SARS-CoV-2 cell entry (AID 1645845). Note: nearly all actives have a fitted effect of over 50% in size. Note: potency is the fitted concentration of half-maximal effect. In outline:
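Expi293F/hACE2 cells seeded overnight; cpd pin-transferred in DMSO, 1 h preincubation, + media, 48 h 37 C 5% CO2; ATPLite 1step luminescence; normalized to cells and no cells.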

A short description of experiment [6]: Primary qHTS to identify inhibitors of SARS-CoV-2 cell entry (AID 1645846). Note: nearly all actives have a fitted effect of over 45% in size. Note: potency is the fitted concentration of half-maximal effect. The note with it: activity change, negative = inhibition: at 57.1 µM (top of the series) unless noted. The procedure, abridged: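 Luminescence readout (Bright-Glo luciferase) 48 h after pseudoparticle addition. HEK293-ACE2 cells, 1500/well; compound pre-incubation 1 h; Normalized to spike PP and bald PP.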

Experiment [7] can be described thus: VSVG counterscreen qHTS to identify inhibitors of SARS-CoV-2 cell entry (AID 1645847). Note: potency is the fitted concentration of half-maximal effect; nearly all actives have a fitted effect of over 65% in size. The procedure, abridged:
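HEK293-ACE2 cells (Expi293F stably expressing human ACE2) were pretreated with compound for 1 h at 37 °C, then infected with MLV-based VSV-G pseudotyped particles for 48 h. Luciferase luminescence was normalized to VSV-G PP and bald PP wells.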
(In general: The purpose of a counterscreen is to sort out artefacts and off-target activity.)

Experiment [8] in a line: qHTS profiling of the MIPE4 collection as inhibitors of Plasmodium falciparum (3D7) proliferation (AID 743344; call rule not given here;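 note: scaled between DMSO vehicle wells and 0.29 µM artemisinin as full inhibition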). The following applies: P. falciparum 3D7 in erythrocytes, SYBR Green DNA fluorescence, 72 h; at 28.5 µM (top of the series) unless noted. In outline: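 Erythrocytes infected with P. falciparum (0.3% parasitemia, 2.5% hematocrit) incubated with compounds 72 h at 37 C, 5% CO2. Lysis with saponin/Triton buffer containing SYBR Green I, overnight at room temperature in the dark; DNA fluorescence (485/535 nm) normalised to 0.29 uM artemisinin and DMSO.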

The target of experiment [9] is Alpha-galactosidase (Coffea arabica) (UniProt Q42656). Description: Counterscreen for Glucocerebrosidase Inhibitors: qHTS Assay for Coffee Bean alpha-Galactosidase at pH 4.5 (AID 957; active = well fitted curve in the direction sought with a large enough effect; an effect the other way counts as inactive or inconclusive;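 note: plate controls were enzyme alone for no effect and no enzyme for full effect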). In outline: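 AC50 values derive from Hill-equation modeling of concentration-response data, normalized to no-enzyme and full-activity controls. The pH 4.5 citrate assay used 2 nM coffee bean enzyme and 80 uM fluorogenic substrate for 20 min.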
Chain of Alpha-galactosidase (Coffea arabica) (Q42656 whole entry, looked up): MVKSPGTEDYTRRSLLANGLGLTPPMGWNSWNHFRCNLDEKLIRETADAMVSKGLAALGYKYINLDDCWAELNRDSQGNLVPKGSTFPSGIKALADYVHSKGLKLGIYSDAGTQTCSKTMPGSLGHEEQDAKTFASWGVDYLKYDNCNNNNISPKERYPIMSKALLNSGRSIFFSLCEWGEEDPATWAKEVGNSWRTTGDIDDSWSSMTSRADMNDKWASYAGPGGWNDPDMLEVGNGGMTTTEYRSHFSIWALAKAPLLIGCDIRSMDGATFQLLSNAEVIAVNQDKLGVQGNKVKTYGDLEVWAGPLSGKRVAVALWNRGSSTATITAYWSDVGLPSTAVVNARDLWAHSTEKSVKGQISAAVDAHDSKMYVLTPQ

Experiment [10] shares this target. As to the kind of experiment: Counterscreen for Glucocerebrosidase Inhibitors: qHTS Assay for Coffee Bean alpha-Galactosidase at pH 5.9 (AID 998; active = well fitted curve in the direction sought with a large enough effect; an effect the other way counts as inactive or inconclusive;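 note: plate controls were uninhibited enzyme for no effect and no-enzyme basal signal for full effect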). In outline:
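Green coffee bean enzyme (2 nM final) was incubated with compounds (0.7 nM–77 uM) and 4-methylumbelliferyl alpha-D-galactopyranoside (80 uM) in citrate buffer pH 5.9, 20 min at room temperature. High-pH stop; fluorescence 365/440 nm; AC50 from Hill fits.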

Experiment [11] is described as follows: Validation screen for inhibitors of Lassa infection (AID 463096). Note: % is set by controls: 0 for no effect and ±100 for the full control effect.
Experiment [12] deals with Cytochrome P450 3A4 (Homo sapiens) (UniProt P08684). Description: qHTS Assay for Activators of Cytochrome P450 3A4 (AID 885; active = well fitted curve in the direction sought with a large enough effect; an effect the other way counts as inactive or inconclusive; note: nearly all actives have a fitted effect of over 65% in size). The procedure, abridged: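 20nM CYP3A4 + 25uM Luciferin-PPXE (=KM), 200mM KPO4; cpd 10 min RT; NADPH regen, 60 min RT; stop w/ detection buffer, 20 min; luminescence. Normalized to 57 uM ketoconazole.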
Chain of Cytochrome P450 3A4 (Homo sapiens) (P08684 whole entry, looked up): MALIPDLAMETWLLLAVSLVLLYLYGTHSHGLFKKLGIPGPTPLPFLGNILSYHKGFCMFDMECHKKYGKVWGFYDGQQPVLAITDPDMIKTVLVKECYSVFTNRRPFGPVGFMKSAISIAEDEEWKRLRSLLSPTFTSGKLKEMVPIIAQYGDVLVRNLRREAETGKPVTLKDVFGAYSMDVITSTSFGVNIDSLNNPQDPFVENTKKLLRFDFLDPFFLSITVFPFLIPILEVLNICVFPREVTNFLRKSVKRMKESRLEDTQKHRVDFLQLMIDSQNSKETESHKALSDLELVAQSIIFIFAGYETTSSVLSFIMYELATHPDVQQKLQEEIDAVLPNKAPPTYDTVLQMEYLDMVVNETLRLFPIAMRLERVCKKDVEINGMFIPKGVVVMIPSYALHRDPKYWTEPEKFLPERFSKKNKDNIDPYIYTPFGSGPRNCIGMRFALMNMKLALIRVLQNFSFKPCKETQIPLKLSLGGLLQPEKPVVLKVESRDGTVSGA
The nature of experiment [13]: S16 Schwann cell PMP22 intronic element firefly luciferase assay (AID 624032; active = well fitted curve in the direction sought with a large enough effect; an effect the other way counts as inactive or inconclusive; note: potency is the fitted concentration of half-maximal effect; nearly all actives have a fitted effect of over 30% in size). In outline:
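Rat S16 Schwann cells stably carrying a PMP22 intronic element-driven Fluc reporter were seeded overnight, then exposed to compounds for 24 h at 37 °C. Luminescence was normalized to PTC124 (positive control) and DMSO (0% activity).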

On to `OC[C@H]1O[C@@H](n2cnc3c(NC4CCCC4)ncnc32)[C@H](O)[C@@H]1O`, for which the molecule was classed as inactive in experiment [1]. The Potency result in [2], in experiment [3] and in experiment [4] was “inactive” throughout.

Turning to `N=c1ccn2c(n1)O[C@H]1[C@H](O)[C@@H](CO)O[C@H]12`, the molecule was classed as inactive in experiment [1]. The Potency entry in experiment [2], in experiment [3] and in [4] was “inactive” throughout.

`CNC(=O)c1c(F)cccc1Nc1nc(Nc2cc3c(cc2OC)CCN3C(=O)CN(C)C)nc2[nH]ccc12`: the Potency entry in [2], in experiment [3] and in experiment [5] was “inactive” each time. For the same molecule, the Potency in experiment [6] is 20 µM (active).

For the molecule `O=C1NC(=O)C(c2cnc3ccccn23)=C1c1cn2c3c(cccc13)CN(C(=O)N1CCOCC1)CC2`, the Potency entry in experiment [2] and in [4] was “inactive” each time. Further, the Potency in [3] is 6.85 µM (active); in [7], 0.215 µM (active).

As for `CC(C)c1cc(-c2n[nH]c(=O)n2-c2ccc3c(ccn3C)c2)c(O)cc1O`, the Potency was 0.385 µM (active) in [2], 0.243 µM (active) in [3] and 0.306 µM (active) in experiment [4]. Also, in experiment [6], the activity change, negative = inhibition was -96%.

In the case of `O=C(CCCCCCC(=O)Nc1cccnc1)NO`, the Potency result in experiment [2], in experiment [4] and in experiment [6] was “inactive” throughout. In addition, the Potency in experiment [3] was 19.3 µM (active).

Take `CCCn1c(=O)c2[nH]c(-c3cnn(Cc4cccc(C(F)(F)F)c4)c3)nc2n(CC)c1=O`: the Potency entry in [2], in [3] and in experiment [5] was “inactive” each time.

Consider `O=C(CCCCCCNC(=O)c1cnc(N(c2ccccc2)c2ccccc2)nc1)NO`, for which the Potency entry in experiment [2], in experiment [4] and in experiment [6] was “inactive” throughout. Besides, the Potency in [3] is 30.6 µM (active).

Regarding `O=C1NC(O)CCN1[C@@H]1O[C@H](CO)[C@H](O)[C@H]1O` (some centres not stated), the Potency entry in [2], in [3] and in experiment [5] was “inactive” in each case. For the same molecule, in experiment [6], the activity change, negative = inhibition was -26.7%.

Regarding `CC(C)C(C)C=CC(C)C1CCC2C3=CC=C4CC(O)CCC4(C)C3CCC21C` (configuration not stated), the parasite growth, % of DMSO control in experiment [8] amounted to 96.2%. Besides, the Potency is 27.3 µM (active) in experiment [2], 38.5 µM (active) in [3] and 7.69 µM (active) in experiment [4]. Besides, the Potency entry in experiment [5] and in [6] was “inactive” each time.

For the molecule `O=C(Nc1ccc(Oc2ccnc3[nH]ccc23)c(F)c1)c1cccn(-c2ccc(F)cc2)c1=O`, the Potency result in [2], in experiment [3] and in experiment [5] was “inactive” each time. The activity change, negative = inhibition in experiment [6] was -21.9%.

Consider `O=C1c2ccccc2-c2n[nH]c3cccc1c23`, for which the result in [9], in experiment [10] and in experiment [1] was inactive. The Potency entry in experiment [2], in experiment [4] and in [5] was “inactive” throughout. Moreover, in experiment [3], the Potency is 30.6 µM (active).

For `CN1N=C(N)c2cn([C@@H]3O[C@H](COP(=O)(O)O)[C@@H](O)[C@@H]3O)c3ncnc1c23`, the Potency entry in [2] and in experiment [4] was “inactive” throughout. Moreover, the Potency in [3] is 34.3 µM (active). Further, in experiment [6], the activity change, negative = inhibition is -94.7%.

Take `O=c1[nH]c2cc(Cl)c(Cl)cc2[nH]c1=O`: the call in experiment [9], in [10] and in experiment [1] was inactive. Besides, the Potency entry in experiment [11], in experiment [2], in experiment [3] and in experiment [4] was “inactive” each time.

Turning to `COc1cc(C(=O)N2CCC(N3CCN(C)CC3)CC2)ccc1Nc1ncc2c(n1)N(C)c1ccccc1C(=O)N2C`, the Potency result in experiment [2] is “inactive”. In addition, the Potency in experiment [3] was 17.2 µM (active); in experiment [4], 10.9 µM (active); in experiment [6] it was 31.6 µM (active).

Regarding `COc1cc(F)c(F)c(Nc2ccc(I)cc2F)c1NS(=O)(=O)C1(C[C@H](O)CO)CC1`, the Potency result in [2], in [3] and in experiment [4] was “inactive” in each case. Besides, in [6], the Potency is 25.1 µM (active).

`CN(C(Cc1ccc(OS(=O)(=O)c2cccc3cnccc23)cc1)C(=O)N1CCN(c2ccccc2)CC1)S(=O)(=O)c1cccc2cnccc12` (configuration not stated): the Potency in [2] is 13.7 µM (active); in [3], 21.7 µM (active). In [5], the Potency result is “inactive”.

With `CCC(C(=O)O)C1CCC(C)C(C(C)C(O)C(C)C(=O)C(CC)C2OC3(C=CC(O)[C@@]4(CC[C@](C)(C5CC[C@@](O)(CC)C(C)O5)O4)O3)C(C)CC2C)O1` (some centres not stated), the Potency result in [12] and in experiment [5] was “inactive” throughout. For the same molecule, the Potency in [13] was 0.361 µM (active); in [2], 3.43 µM (active); in experiment [3] it was 4.85 µM (active); in experiment [4], 0.968 µM (active).

On to `O=C(O)CCCCCC(=O)NN=C1CCCC1`, for which the Potency result in experiment [2], in experiment [3] and in experiment [5] was “inactive” throughout. In addition, in experiment [6], the activity change, negative = inhibition was -16.8%.

`Cc1cc(Cl)ccc1OCCCC(=O)NO`: the Potency result in [2], in experiment [4] and in [5] was “inactive” in each case. Further, in [3], the Potency was 24.3 µM (active). In [6], the activity change, negative = inhibition was -10.4%.

Consider `CCc1ccc(C(=O)Nc2cc(CN3CCN(C)CC3)cc(C(F)(F)F)c2)cc1C#Cc1cnc2ccnn2c1`, for which the Potency result in experiment [2] was “inactive”. Also, the results for the Potency in experiment [3], in [5] and in experiment [6] were 21.7 µM (active), 31.6 µM (active) and 22.4 µM (active), respectively.

In the case of `Cc1ccc2nc(NC(=O)CSc3nc4c(c(=O)n3-c3ccccc3)SCC4)sc2c1`, the Potency in experiment [2] was 19.3 µM (active); in experiment [3], 17.2 µM (active); in experiment [4], 8.63 µM (active). Moreover, the Potency entry in experiment [5] is “inactive”. Besides, the activity change, negative = inhibition in experiment [6] is -16.9%.

Turning to `Cn1cc(C[C@@H](N)C(=O)O)c2ccccc21`, the Potency result in experiment [2] and in [3] was “inactive” in each case. For the same molecule, in experiment [5], the outcome is “inactive [at 11.3 µM]”. The activity change, negative = inhibition in [6] is -6.52% [at 11.3 µM].

For the molecule `CC(C)C[C@H](CC(=O)O)C(=O)N[C@@H](Cc1c[nH]c2ccccc12)C(=O)N[C@@H](C)c1ccccc1`, the Potency result in [2], in [3], in experiment [4] and in experiment [5] was “inactive” each time. For the same molecule, the activity change, negative = inhibition in [6] is -6.02%.
